{"source": "PubChem BioAssay AID488841", "about": "(Sanford-Burnham Center for Chemical Genomics, 2010)", "note": "Hit rate of the full screen: of about 1,400 compounds, about 380 (27%) were called active. The list shows a part of the results. Values without a mark were called inactive.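 The calls were made as follows: active = mean inhibition above 50% across duplicate retests at 10 µM; inactive = the rest.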", "data": [{"assay": "yeast NALP1 reporter signal suppression – S. cerevisiae, luminescence, single concentration, NALP1 inhibitor project, confirmation (AID 488841);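 also: plate controls were DMSO in galactose medium for no effect and cells in plain SD medium for full effect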", "settings": "S. cerevisiae NALP1/ASC/Caspase-1 reporter, beta-gal luminescence; at 10 µM; stronger effect = higher value", "values": [{"molecule": "COc1ccc(CC(C)N2CCN(Cc3ccccc3)CC2)c(OC)c1", "note": "(centres undefined)", "inhibition": "27.8%"}, {"molecule": "O=S(=O)(Nc1ccncc1Cl)c1ccccc1", "inhibition": "27.6%"}, {"molecule": "Cc1cc(Nc2ccccc2)nc2cc(O)ccc12", "inhibition": "84.7% (active)"}, {"molecule": "CC(C)N(C)CCOC(=O)c1ccccc1Br", "inhibition": "30.6%"}, {"molecule": "COc1ccc2oc(=Nc3ccccc3)c(-c3nc4ccccc4[nH]3)cc2c1", "inhibition": "38%"}, {"molecule": "COc1ccccc1OCCCCN1CCN(c2ccccc2OC)CC1", "inhibition": "17.7%"}, {"molecule": "Cc1sc(N)nc1-c1ccc(Oc2ccccc2)cc1", "inhibition": "61.1% (active)"}, {"molecule": "COC(=O)C1(C(C[N+](=O)[O-])c2ccc(C)cc2)C(=O)NCC1c1ccco1", "note": "(centres undefined)", "inhibition": "29.4%"}, {"molecule": "O=C1CN(c2nnnn2-c2ccccc2)CCN1", "inhibition": "35%"}, {"molecule": "Cc1ccc(C(C[N+](=O)[O-])c2c(N)n(C)c(=O)n(C)c2=O)cc1", "note": "(centres undefined)", "inhibition": "96.2% (active)"}, {"molecule": "CCN(CC)CCN1C(=O)c2ccccc2NC1c1ccc(N(C)C)cc1", "note": "(centres undefined)", "inhibition": "25.7%"}, {"molecule": "CC(C)CC(=O)N1CCN(c2ccc([N+](=O)[O-])cc2Cl)CC1", "inhibition": "37.5%"}, {"molecule": "CS/C(=N\\S(=O)(=O)c1cccs1)Nc1ccc(Br)cc1F", "inhibition": "52% (active)"}, {"molecule": "CSc1ccc(S(=O)(=O)NCc2ccc(C)cc2)cc1", "inhibition": "38.7%"}, {"molecule": "Cc1ccc(/C(N)=N/OC(=O)c2ccc3c(c2)OCO3)cc1", "inhibition": "77.3% (active)"}, {"molecule": "Cc1cc(C)cc(NS(=O)(=O)c2ccc(NC(=S)Nc3ccccc3)cc2)c1", "inhibition": "26.1%"}, {"molecule": "c1csc(CNc2nc3ccccc3n2CCN2CCOCC2)c1", "inhibition": "33.5%"}, {"molecule": "CCSc1nnc(NC(=O)c2ccccc2)s1", "inhibition": "83.2% (active)"}, {"molecule": "COc1cccc(OCc2ccc(C(=O)NCC3CCCO3)cc2)c1", "note": "(centres undefined)", "inhibition": "36.2%"}, {"molecule": "C=CCNCCOc1ccc(C(C)(C)c2ccccc2)cc1", "inhibition": "60.4% (active)"}, {"molecule": "COc1ccc(CC2(C)OC(c3ccc(C)cc3)=NN2C(C)=O)cc1", "note": "(centres undefined)", "inhibition": "55.5% (active)"}, {"molecule": "CCOc1ccc(NC(=O)c2csc3c2CCCC3)cc1", "inhibition": "52.4% (active)"}, {"molecule": "Cc1c(C)c2cc(Cl)c(O)c(CN3CCCCC3)c2oc1=O", "inhibition": "31.9%"}, {"molecule": "CC[n+]1c(/C=C/N(C)c2ccccc2)n(-c2ccccc2)c2ccc(-c3nc4ccccc4s3)cc21", "inhibition": "55.8% (active)"}, {"molecule": "N#CCc1c(C#N)c(N)nc(N2CCN(Cc3ccc4c(c3)OCO4)CC2)c1C#N", "inhibition": "27.2%"}, {"molecule": "CN1CCN(C(=S)Nc2ccc(Cl)c(Cl)c2)CC1", "inhibition": "24.9%"}, {"molecule": "Cn1cccc1/C=N/N1CCN(Cc2ccc(Cl)cc2)CC1", "inhibition": "31.7%"}, {"molecule": "CCOc1ccc(N2C(=O)CC(N)C2=O)cc1", "note": "(centres undefined)", "inhibition": "64.3% (active)"}, {"molecule": "O=C(Nc1ccc(-c2cn3ccccc3n2)cc1)c1ccco1", "inhibition": "76.8% (active)"}, {"molecule": "O=[N+]([O-])c1ccc(N2CCN(C(=S)Nc3ccccc3)CC2)cc1", "inhibition": "32%"}, {"molecule": "Cn1c(/C(C#N)=C/C2CC=CCC2)nc2ccccc21", "note": "(centres undefined)", "inhibition": "37%"}, {"molecule": "c1ccc2[nH]c3cc4ncnc4cc3nc2c1", "inhibition": "52.8% (active)"}, {"molecule": "COc1ccccc1C(=O)Nc1nc2nc(-c3ccccc3)cc(=O)n2[nH]1", "inhibition": "22.9%"}, {"molecule": "Cc1cccc(C)c1OCC(=O)Nn1c(=O)[nH]c2ccccc2c1=O", "inhibition": "32.6%"}, {"molecule": "Cc1ccc(C(=O)NCc2ccco2)cc1S(=O)(=O)Nc1cccc(Cl)c1", "inhibition": "25.1%"}, {"molecule": "CCCc1cc(C(=O)Nc2ccc(F)cc2F)no1", "inhibition": "36.5%"}, {"molecule": "Cc1cccc(NC2=C(Cl)C(=O)OC2NC(=O)c2ccccc2)c1", "note": "(centres undefined)", "inhibition": "7.1%"}, {"molecule": "CC(C)NC(=O)c1ccc(COCC(F)(F)F)cc1", "inhibition": "41.5%"}, {"molecule": "COc1ccc(NC(=O)N2CCC(CO)(CC3CCCCO3)CC2)c(OC)c1", "note": "(centres undefined)", "inhibition": "29.4%"}, {"molecule": "c1ccc(-c2ccc(-c3cn4c(n3)CCC4)cc2)cc1", "inhibition": "85.2% (active)"}, {"molecule": "CC(C)N1CCC2(CC1)N=C(c1ccc3c(c1)OCO3)CC(c1cc(Cl)ccc1O)N2", "note": "(centres undefined)", "inhibition": "62.8% (active)"}, {"molecule": "CCCCOc1ccc(C(=O)CCN2CCCCC2)cc1", "inhibition": "41.4%"}, {"molecule": "Cc1cc(N/N=C/c2ccc(Cl)cc2)nc(NCc2ccccc2)n1", "inhibition": "33.7%"}, {"molecule": "Cc1cc(C)cc(-n2nnc(C(=O)NCc3ccccc3)c2N)c1", "inhibition": "34.6%"}, {"molecule": "CCOC(=O)C1CCN(C(=O)c2cc3cc4cc(OC)ccc4nc3o2)CC1", "inhibition": "45.9%"}, {"molecule": "O=C(N/N=C/c1ccc2c(c1)OCO2)c1cccs1", "inhibition": "51.4% (active)"}, {"molecule": "O=C1C(Cl)=C(N2CCN(c3ccccc3[N+](=O)[O-])CC2)C(=O)c2ccccc21", "inhibition": "47.2%"}, {"molecule": "O=S(=O)(Nc1ccc(-n2cccc2)cc1)c1ccc(Cl)cc1Cl", "inhibition": "52.4% (active)"}, {"molecule": "C(=C\\c1nc(N2CCCCCC2)c2ccccc2n1)/c1ccccc1", "inhibition": "70.2% (active)"}, {"molecule": "COc1cc(/C=N/n2cnnc2)ccc1OCc1ccc(C)cc1", "inhibition": "50.9% (active)"}, {"molecule": "CC(C)CC(=O)N1CCN(S(=O)(=O)c2ccccc2)CC1", "inhibition": "24.9%"}, {"molecule": "CC(C)C(=O)c1cc2c(cc1NC(=O)Nc1cccc3ccccc13)OCCO2", "inhibition": "28.3%"}, {"molecule": "COc1ccc(-c2cc(-c3cc(OC)ccc3O)[nH]n2)cc1", "inhibition": "49.4%"}, {"molecule": "Cc1cc(C)c([C@@H]2C[C@H]3CN(C4CCCC4)C(=O)[C@]34CCCN24)c(-n2cccn2)c1", "inhibition": "28.9%"}, {"molecule": "Cc1ccc(/C=N/NC(=O)c2ccc3nc[nH]c3c2)o1", "inhibition": "31.1%"}, {"molecule": "O=C(Nc1cccc(-c2nc3ncccc3o2)c1)c1cc2ccccc2o1", "inhibition": "46.4%"}, {"molecule": "O=C(CN1CCCCC1)Nc1cccc(Oc2ccccc2)c1", "inhibition": "25.9%"}, {"molecule": "O=C(Nc1cccc(O)c1)c1noc2c1CCc1ccccc1-2", "inhibition": "75.4% (active)"}, {"molecule": "O=C1C(Nc2ccccc2)=C/C(=N/S(=O)(=O)c2cccs2)c2ccccc21", "inhibition": "49.6%"}, {"molecule": "CCN1/C(=C\\c2ccc3ccccc3[n+]2CC)Sc2cc(C)ccc21", "inhibition": "98.2% (active)"}, {"molecule": "CCOc1cc(C(=O)OCC(=O)Nc2ncc(Cl)c(C)c2Cl)ccc1OCC(=O)N1CCOCC1", "inhibition": "27.4%"}, {"molecule": "CCN(CC)S(=O)(=O)c1cccc(C(=O)N[C@H](C(=O)O)C(C)C)c1", "inhibition": "33.2%"}, {"molecule": "CN(C)c1ccc(N/C=C/C(=O)c2ccccc2)cc1", "inhibition": "35.4%"}, {"molecule": "Nc1ccc(C(=O)Nc2nc3ccccc3s2)cc1", "inhibition": "69.7% (active)"}, {"molecule": "O=C(Oc1cccc2cccnc12)c1ccc(N2C(=O)C3C4CCC(C4)C3C2=O)cc1", "note": "(centres undefined)", "inhibition": "31%"}, {"molecule": "CSc1nc(C)cc(OCCO)n1", "inhibition": "27.2%"}, {"molecule": "CCOc1ccc(NC(=O)CSc2nnc(C)n2Cc2ccccc2)cc1", "inhibition": "26.8%"}, {"molecule": "CCOC(=O)c1ccc(N2CCOCC2)c(NC(=O)COCC(=O)O)c1", "inhibition": "16.1%"}, {"molecule": "Cc1sc2nc(SCC(=O)NCc3ccco3)n(Cc3ccccc3)c(=O)c2c1C", "inhibition": "24.6%"}, {"molecule": "CCOc1cc(/C=N/NC(=O)c2nn(C)cc2Br)ccc1OCc1ccccc1Cl", "inhibition": "20.8%"}, {"molecule": "Cc1ccc(C(=O)Nc2ccc3nc(C)sc3c2)s1", "inhibition": "77% (active)"}, {"molecule": "Cc1sc(NC(=O)c2ccco2)nc1-c1ccccc1", "inhibition": "73% (active)"}, {"molecule": "CCOc1ccc2nc(SC3CC(=O)N(c4cccc(OC)c4)C3=O)sc2c1", "note": "(centres undefined)", "inhibition": "32.1%"}, {"molecule": "O=C(COC(=O)CCSc1ccccc1)NCc1ccccc1Cl", "inhibition": "22.2%"}, {"molecule": "COC(=O)c1c(N)c(C#N)c2n1CCCCC2", "inhibition": "21%"}, {"molecule": "CCOc1ccccc1NC(=O)/C=C/C(N)=O", "inhibition": "59.6% (active)"}, {"molecule": "COC(=O)c1ccc(Oc2ccc(S(=O)(=O)N3CCCCC3)cc2N)cc1", "inhibition": "92.3% (active)"}, {"molecule": "C=C1SC(Nc2c(C)cccc2C)=NC12CCCCC2", "inhibition": "29.4%"}, {"molecule": "O=C(c1ccc(Cl)c([N+](=O)[O-])c1)N(c1ccccn1)c1ccccn1", "inhibition": "24.1%"}, {"molecule": "CN(CC(=O)NC(=O)NCc1ccccc1)Cc1cccc(Cl)c1Cl", "inhibition": "32.5%"}, {"molecule": "CC1CCCN(CCOCCSc2ccccc2)C1", "note": "(centres undefined)", "inhibition": "39.5%"}, {"molecule": "CCOC(=O)C1CCCCN1Cc1ccc(F)c(Br)c1", "note": "(centres undefined)", "inhibition": "31.7%"}, {"molecule": "CSc1sc(C(=O)N2CCc3ccccc32)cc1S(=O)(=O)C(C)C", "inhibition": "20.9%"}, {"molecule": "COc1ccc(OC)c(N/C(=N/C(=S)Nc2ccccc2)Nc2nc(C)cc(C)n2)c1", "inhibition": "30.3%"}, {"molecule": "COc1ccc(CCNCc2ccc(OCc3ccccc3)cc2)cc1", "inhibition": "78.5% (active)"}, {"molecule": "c1ccc(CC2CCN(c3nnnn3-c3ccccc3)CC2)cc1", "inhibition": "26.4%"}, {"molecule": "COc1cccc(/C=N/NC(=O)CNC(=O)C2COc3ccccc3O2)c1O", "note": "(centres undefined)", "inhibition": "41%"}, {"molecule": "CSc1cc(N2CCOCC2)nc(-c2ccccc2Cl)n1", "inhibition": "72% (active)"}, {"molecule": "COc1ccccc1OCC(=O)NCCSCc1cccc(Cl)c1", "inhibition": "59.4% (active)"}, {"molecule": "CCN(C(=O)COC(=O)c1cccnc1Nc1cccc(C(F)(F)F)c1)C1CCS(=O)(=O)C1", "note": "(centres undefined)", "inhibition": "45.4%"}, {"molecule": "Cc1cccc(C(=O)NCc2ccc(S(N)(=O)=O)cc2)c1[N+](=O)[O-]", "inhibition": "36.4%"}, {"molecule": "Cc1ccc(CN2CCN(/N=C/c3ccc(C(F)(F)F)cc3)CC2)c(C)c1", "inhibition": "49%"}, {"molecule": "O=C(NCC1CCCO1)C(c1cccs1)N(Cc1cccs1)C(=O)Cn1nnc(-c2cccs2)n1", "note": "(centres undefined)", "inhibition": "28.1%"}, {"molecule": "c1ccc(COc2ccc(OCCN3CCCCC3)cc2)cc1", "inhibition": "35.1%"}, {"molecule": "O=C(c1ccccc1-c1ccccc1)N1CCN(c2ccccn2)CC1", "inhibition": "29.1%"}, {"molecule": "COc1ccc(NC(=O)c2ccc(C)cc2)c(OC)c1", "inhibition": "37.7%"}, {"molecule": "CN(C)c1nc(N)nc(CSc2nnnn2-c2ccc(C(=O)O)cc2)n1", "inhibition": "29.5%"}, {"molecule": "O=C(NCCCn1ccnc1)c1ccc(Br)o1", "inhibition": "22.2%"}, {"molecule": "Cc1cc(SC#N)cc(C)c1NC(=O)CCl", "inhibition": "21.6%"}, {"molecule": "N/C(Cc1ccccc1)=N\\OC(=O)c1cccc2ccccc12", "inhibition": "39.9%"}, {"molecule": "COc1ccc(Cl)cc1C(=O)O/N=C(\\N)c1ccc(Cl)cc1", "inhibition": "35.3%"}, {"molecule": "Cc1sc(-c2ccncc2)nc1OC(=O)c1ccccc1", "inhibition": "47.5%"}, {"molecule": "Cc1ccccc1N(CC(=O)N/N=C/c1ccccc1Cl)C(=O)c1ccccc1", "inhibition": "32%"}, {"molecule": "O=C(CCC1CCCCC1)N1CCN(Cc2ccc3c(c2)OCO3)CC1", "inhibition": "59.6% (active)"}]}]}
